The list is not random: actives were taken first. Their share in the collection is about 11%.
ALDH1A1 inh = inhibitors of human aldehyde dehydrogenase 1A1; P00352; Purified ALDH1A1, NADH fluorescence, propionaldehyde substrate; Potency, µM (series often up to 75.3 µM), most hits filed as inhibitors; 220,000 compounds, 7.3% hits; AID 1030
PNC assembly inh = blocks assembly of the perinucleolar compartment; PC3M PTB-GFP, PNC prevalence imaging, 16 h; stronger effect = lower value; activity change (PNC), negative = inhibition, % at 10 µM; 140,000 compounds, 3.1% hits;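 active means readout at or below -70, meaning at least 70% loss of cells showing the perinucleolar compartment, a nuclear body marking cancer cells; inconclusive means readout between -30 and a set limit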
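Compounds are pinned in duplicate onto adhered PC3M cells stably expressing GFP-tagged PTB and incubated 16 h at 37 C. Cells are then fixed, nuclei stained with Hoechst, and PNC-positive cells counted.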
HPGD block = HPGD (human) dehydrogenase inhibition; purified HPGD, NADH fluorescence kinetic, PGE2 substrate; 150,000 compounds, 4.3% hits; Potency, µM, most hits filed as inhibitors
Target sequence (P15428 whole entry, looked up): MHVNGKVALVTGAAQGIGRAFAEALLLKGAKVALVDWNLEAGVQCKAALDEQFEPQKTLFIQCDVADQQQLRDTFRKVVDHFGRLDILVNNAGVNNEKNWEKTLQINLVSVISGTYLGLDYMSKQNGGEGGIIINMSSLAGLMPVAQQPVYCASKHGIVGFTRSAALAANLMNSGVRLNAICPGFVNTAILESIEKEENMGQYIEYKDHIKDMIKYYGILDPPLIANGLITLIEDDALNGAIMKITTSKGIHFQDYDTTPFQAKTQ
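NADH formation kinetics: reaction with 30 uM PGE2 and 1 mM NAD+ (final), 20 nM enzyme, Tris-HCl pH 8 with Tween 20, after 15 min compound preincubation at room temperature. Fluorescence change, last versus first of five reads.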
Large screens that a line does not name were inactive. Unless noted, the call rests on the fitted dose curve; in most records, active means well fitted inhibition curve with a large enough effect (not every such curve was filed as active); inconclusive means small, poorly fitted or top-dose-only effect, or another doubt; inactive means no such curve, though single readings can be large or run the other way.

C=CCc1cc(C)ccc1OCCn1ccnc1	ALDH1A1 inh inconclusive
COc1ccccc1OCC(=O)NC1CCCCCC1	ALDH1A1 inh inconclusive, HPGD block 10µM
COCCn1c(-c2ccc(-c3ccc([N+](=O)[O-])cc3Br)o2)nc2c1c(=O)[nH]c(=O)n2CC(C)C	ALDH1A1 inh 15.8µM (no result: PNC assembly inh, HPGD block)
CC(C)=NOCc1cccc(-c2cc(-c3ccccc3)no2)c1	none (no result: PNC assembly inh, HPGD block)
CSc1nsc(/C=C/Nc2ccc(Cl)cc2)c1C#N	ALDH1A1 inh 7.9µM
CC(=O)c1ccsc1B(O)O	none (no result: PNC assembly inh)
CCc1ccccc1NC(=O)CCc1nc(-c2cccs2)no1	none (no result: PNC assembly inh, HPGD block)
Cc1nc(-c2ccc(NS(C)(=O)=O)cc2)cs1	PNC assembly inh -80.5, HPGD block 15.8µM
COc1ccc(NC(=O)C2CCCN(S(=O)(=O)c3cccc4nonc34)C2)cc1 (stereo unspecified)	none
CN(C)CCCN1C(=O)C(=O)/C(=C(/O)c2ccc3c(c2)OCCO3)C1c1ccco1 (stereo unspecified)	PNC assembly inh -86.0
O=C(c1ccco1)N1CCN(CCCCOc2ccc(F)cc2)CC1	none
O=C(O)/C=C1\CCCc2ccccc2[C@H]1O	none (no result: PNC assembly inh)
Nc1nc(-c2ccccc2)nn1S(=O)(=O)c1ccccc1	none (no result: PNC assembly inh, HPGD block)
COc1ccc(CCN2C(=O)CC(NCCc3ccc(S(N)(=O)=O)cc3)C2=O)cc1OC (stereo unspecified)	ALDH1A1 inh 10µM
O=[N+]([O-])c1cccnc1NCCc1ccccc1	none (no result: PNC assembly inh, HPGD block)
O=S(=O)(c1ccccc1)c1nc(-c2ccco2)oc1NCCN1CCOCC1	ALDH1A1 inh 14.1µM
O=C1C2C3CCC(C3)C2C(=O)N1Cc1ccco1 (stereo unspecified)	ALDH1A1 inh 11.9µM
CCOc1cccc(C(=O)Nc2ccncc2)c1	none (no result: PNC assembly inh, HPGD block)
COC(=O)[C@H]1C[C@@H]1[C@H](N)c1ccccc1	none (no result: PNC assembly inh)
Cc1ccc(C(=O)COC(=O)c2cnccn2)cc1	PNC assembly inh -102.2
Cc1ccc(C(=O)CSc2cnc3ccccc3n2)cc1C	ALDH1A1 inh 22µM, HPGD block 22µM
COc1cc(C(=O)NNC(=O)c2ccc(NC(=O)C(C)(C)C)cc2)cc(OC)c1OC	none (no result: PNC assembly inh, HPGD block)
CC1SC(=Nc2ccccc2)N(S(=O)(=O)c2ccccc2)C1=O (stereo unspecified)	ALDH1A1 inh inconclusive
O=C(O)CS(=O)(=O)CC(=O)NCc1cccc(C(F)(F)F)c1	none (no result: PNC assembly inh, HPGD block)
CCOC(=O)CSC1=C(C#N)C(c2ccccc2OC)CC(=O)N1 (stereo unspecified)	PNC assembly inh inconclusive
CCN1CCCC1CNC(=O)CSCc1nc(-c2ccccc2C)oc1C (stereo unspecified)	none
CCCN1Cc2cccc(C(=O)NC(C)c3cccs3)c2C1=O (stereo unspecified)	ALDH1A1 inh 4µM
CCOc1ccc(NC(=O)CS(=O)CC(=O)NC2CCCc3ccccc32)cc1 (stereo unspecified)	ALDH1A1 inh 6.3µM
CO[C@@H]1/C=C\O[C@]2(C)Oc3c(C)c(O)c4c(O)c(cc(O)c4c3C2=O)NC(=O)/C(C)=C\C=C/[C@H](C)[C@@H](O)[C@H](C)[C@H](O)C(C)[C@H](OC(C)=O)[C@@H]1C (stereo partly specified)	none (no result: PNC assembly inh)
O=C(O)C1CSC2(c3ccc(Br)cc3)CCC(=O)N12 (stereo unspecified)	none (no result: PNC assembly inh, HPGD block)
COc1ccc(C(C[N+](=O)[O-])c2c(-c3ccccc3)cc3ccccn23)cc1OC (stereo unspecified)	none
Cc1cc(C(=O)CSc2nnnn2-c2ccc(O)cc2)c(C)n1Cc1ccc2c(c1)OCO2	none
Cc1ccc(NC(=O)C(NC2CCCc3ccccc32)c2ccccc2)c([N+](=O)[O-])c1 (stereo unspecified)	ALDH1A1 inh inconclusive
O=C(N/N=C/c1ccccc1O)C(=O)Nc1ccccn1	none (no result: PNC assembly inh, HPGD block)
O=C(Cc1cccs1)NCc1cccc(F)c1	none (no result: PNC assembly inh, HPGD block)
O=C1C(=O)c2ccccc2C(O)=C1C1CCC(c2ccc(Cl)cc2)CC1 (stereo unspecified)	HPGD block inconclusive (no result: PNC assembly inh)
COc1ccc(NC(=O)N2CCCC3(CCN(C(=O)c4ccc(OC)cc4)CC3)C2)cc1	ALDH1A1 inh inconclusive (no result: PNC assembly inh)
CCn1nnnc1-c1ccc(OC)c(S(=O)(=O)Nc2ccc(C(=O)OC)cc2)c1	ALDH1A1 inh 7.08µM, PNC assembly inh inconclusive
CC1(C)Cc2ccccc2C(/C(C#N)=N/O)=N1	none (no result: PNC assembly inh, HPGD block)
CCOc1ccc(NC(=O)CN2CCN(CC(=O)Nc3cc(OC)cc(OC)c3)CC2)cc1	ALDH1A1 inh 11µM
COc1c(Cl)cc(Br)c(OC)c1C(=O)NC(=O)Nc1nc(C)cc(C)n1	none (no result: PNC assembly inh, HPGD block)
Cc1ccc(S(=O)(=O)OCCc2ccccc2)cc1	none (no result: PNC assembly inh)
Cc1ccc(CCNC(=O)C2CCC(CNc3c(N4CCCC4)c(=O)c3=O)CC2)cc1 (stereo unspecified)	HPGD block 25µM
COc1ccc([N+](=O)[O-])cc1N(CC(=O)N1CCCC1)S(C)(=O)=O	none (no result: PNC assembly inh, HPGD block)
O=C1C2C3C=CC(C3)C2C(=O)N1c1ccc2ccccc2n1 (stereo unspecified)	PNC assembly inh inconclusive
CCOC(=O)Nc1cc(C)ccc1OC	none
Cn1cc([N+](=O)[O-])c(C(=O)NCc2cc3cc(Cl)ccc3[nH]2)n1	PNC assembly inh inconclusive
COc1ccc(-c2ccc(SCC(=O)c3ccccc3)nn2)cc1OC	ALDH1A1 inh 25.1µM (no result: PNC assembly inh, HPGD block)
COC(=O)c1cc2sccc2n1CC(=O)N1CCCc2ccccc21	none
COc1ccc2nc(Nc3ccccc3)sc2c1	none (no result: PNC assembly inh, HPGD block)
COc1cc(OC)cc(C(=O)N[C@H](C(=O)Nc2ccccc2N2CCOCC2)C(C)C)c1	ALDH1A1 inh inconclusive
CCOC(=O)Nc1sc(C)c(C)c1C(N)=O	PNC assembly inh inconclusive
Cc1ccc(NC2=C(Cl)C(=O)c3ccccc3C2=O)cc1	none (no result: HPGD block)
COc1ccc(C(=O)N(Cc2ccco2)Cc2cccs2)c(O)c1	ALDH1A1 inh 13µM, PNC assembly inh inconclusive, HPGD block inconclusive
Cn1c(CN2CCN(C(=O)c3ccc(F)cc3)CC2)nc2cc([N+](=O)[O-])ccc21	PNC assembly inh inconclusive
O=c1c2cc(Cl)ccc2nc(-c2ccc([N+](=O)[O-])cc2)n1O	ALDH1A1 inh 11µM (no result: PNC assembly inh, HPGD block)
COc1ccc(-n2ncc(N(C)n3cccc3)c(Cl)c2=O)cc1	none (no result: HPGD block)
COCCn1nnnc1C(c1cccs1)N1CCN(c2ccccc2)CC1 (stereo unspecified)	none
C[C@@H]1NC(=O)C/C=C\[C@@H](C)[C@@H]2C=C[C@H](O)[C@@H](COC(=O)[C@H](C)NC(=O)C/C=C\[C@@H](C)[C@@H]3C=C[C@H](O)[C@@H](COC1=O)O3)O2	none (no result: PNC assembly inh, HPGD block)
C=CCSCC=C	none (no result: PNC assembly inh)
CCOC(=O)N1CCC(N2CCCC(CO)(Cc3cccc(Cl)c3)C2)CC1 (stereo unspecified)	none (no result: PNC assembly inh, HPGD block)
CCOC(=O)/C(=C\c1ccccc1)C(=O)c1cc(C(C)=O)c(Nc2ccccc2)s1	none
CC1CC(C)(C)NC(=S)N1CCCC(=O)NCc1ccccc1 (stereo unspecified)	none (no result: PNC assembly inh, HPGD block)
CCOC(=O)c1ccc(N=Cc2nc(-c3ccccc3)oc2OC(C)=O)cc1	ALDH1A1 inh 22µM, HPGD block 16µM
N#Cc1ccc(OCC(=O)OCC(=O)Nc2cc(C(F)(F)F)ccc2N2CCOCC2)cc1	none
O=S1(=O)C[C@H]2NC(=S)N(c3ccccc3)[C@H]2C1	none
C=C1C2CC[C@@]3(C)C(c4ccoc4)OC(=O)C[C@@]13OC1CC(=O)C(C)(C)C(C(O)C(=O)OC)[C@]12C (stereo partly specified)	none (no result: PNC assembly inh)
Cc1cccc(C(=O)O/N=C2/CC3CCC2(C)C3(C)C)c1 (stereo unspecified)	none
O=C(CN1CCCN(Cc2ccc(F)cc2Cl)C1=O)NC1CCCC1	none (no result: PNC assembly inh, HPGD block)
CCOc1ccccc1Nc1nnc(SCC(=O)Nc2nc(-c3ccc(OC)cc3)cs2)s1	ALDH1A1 inh 25.1µM (no result: PNC assembly inh, HPGD block)
CCN(CC)c1ccc(NC(=O)/C=C\c2ccccc2Cl)cc1	PNC assembly inh -81.0
COc1cc(C(c2c(C)[nH][nH]c2=O)c2c(C)[nH][nH]c2=O)ccc1OS(=O)(=O)c1ccccc1	ALDH1A1 inh 1.6µM
Cc1ccc(C(=O)Oc2ccc(C(=O)COC(=O)c3cnccn3)cc2)cc1	none
Cc1ccc(S(=O)(=O)NCc2ccccc2)cc1	none (no result: PNC assembly inh)
CCc1ccc(NC(=S)N2CCNC(=O)C2CC(=O)OC)cc1 (stereo unspecified)	none (no result: PNC assembly inh, HPGD block)
CC(=O)Nc1cccc(C(=O)N/N=C/c2ccc(F)cc2)c1	none
